This is part of a sample that, as a whole, favours compounds with a hit. Of some 83,000 tested, about 20% had one in any assay.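 96-well plates, one dose, 48 hours. Percent growth reported; active if below 10.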 Values without a mark were called inactive. Active and inactive are the calls of the source.
Tested on: PC-3 prostate
Assay: NCI-60 one-dose screen, 48 h (100 = growth as untreated, 0 = no growth, -100 = all killed)
Conditions: 10 µM unless noted
Protocol: Growth inhibition of the PC-3 human tumor cell line is measured as a screen for anti-cancer activity. Cells are grown in 96 well plates and exposed to the test compound for 48 hours. Compounds are tested at a single concentration, which is 10^-5 M for most compounds. The reported endpoint is percent growth (GI% or GIPRCNT), where numbers from 0 - 100% represent growth inhibition, and numbers from -100% - 0 represent cell death. For example, a value of 40 represents 60% growth inhibition. A value of 0 means no net growth occurred over the course of the experiment. A value of -40 indicates 40% of cells at the beginning of the experiment died by the end of the experiment. A value of -100 means all cells are dead at the end of the experiment.
NCI-60 Human Tumor Cell Lines Screen was performed using the standard one-dose NCI protocol, which is described in more detail at https://dtp.cancer.gov/discovery_development/nci-60/default.htm.
Compounds with GIPRCNT values below 10 were considered active. Activity score was based on GIPRCNT using the following formula: […]
Score is 0 for GIPRCNT values of 100 or above, 50 for GIPRCNT values of 0, and 100 for GIPRCNT values of -100.

SMILES	growth
O=C(O)c1ccc[n+](CC(=O)N2CCN(c3cc4c(cc3F)c(=O)c(C(=O)O)cn4C3CC3)CC2)c1	87.3%
COc1ccc(C(O)c2cc3c(N)c(C(=O)Nc4ccc(Cl)cc4)sc3nc2C)cc1 (stereo not given)	21.4%
Cc1cc(C)c(C=O)c(C)c1	79.9%
CS(=O)(=O)Nc1cc(-c2ccc3ncnc(Nc4ccc5[nH]ncc5c4)c3c2)cnc1Cl	76.8%
C[C@@H]1CN(Cc2ccc(/C=C/c3n[nH]c4ccc5nc(-c6cn[nH]c6C(F)(F)F)c6c(c5c34)CCCC6)cc2)C[C@H](C)O1	22.7%
COc1cccc(-c2nc3occn3c2-c2ccnc(NCCCNS(=O)(=O)c3cccc(F)c3)n2)c1	79.4%
COc1cc(NCCCN(CC(C)C)CC(C)C)c2ncccc2c1	70.4%
CC(C)C1C2=C(NCCN1C(=O)Cc1ccccc1)C(C)(C)N(Cc1ccccc1)C2=O (stereo not given)	93.2%
CN1CCN(c2cc(F)c(NC3=C(Cl)C(=O)c4ncccc4C3=O)c(F)c2)CC1	11.8%
Cn1c(COC(=O)NCCN2CCOCC2)nc2c(N3CCOCC3)nc(-c3ccccc3)nc21	-71.2% (active)
C[C@H]1[C@H](C)CC[C@]2(CO)CC[C@]3(C)C(=CC[C@@H]4[C@@]5(C)Cc6c([nH]c7ccccc67)C(C)(C)[C@@H]5CC[C@]43C)[C@H]12	68.5%
Clc1ccc(C2CC(c3cccc(Nc4ccncc4)c3)=NN2c2ccc(Cl)cc2)cc1 (stereo not given)	17%
NC(=O)C1(N2CCCCC2)CCN(CCCC(=O)c2ccc(F)cc2)CC1	30.2%
CN1CCN(C(=O)[C@]2(C)CC[C@]3(C)CC[C@]4(C)C(=CC(=O)[C@@H]5[C@@]6(C)CCC(=O)NC(C)(C)[C@@H]6CC[C@]54C)[C@@H]3C2)CC1	88.8%
N#CSCC1CC(O)(c2ccccc2)C(c2ccccc2)C(c2ccc(F)cc2)O1 (stereo not given)	15.9%
COC(=O)C(c1ccccc1)C(CC(=O)c1ccccc1)c1ccccc1 (stereo not given)	62.3%
O=C(N/N=C/c1cccnc1)c1ccccc1Nc1cccc(C(F)(F)F)c1	88.8%
COc1ccc(Cl)cc1NC(=O)c1c(NC(=O)C(F)(F)C(F)(F)F)sc2c1CCCCC2	5.18% (active)
CC(=O)OC1CCC2(C)C(CCC3C4CC=C(C(C)=O)C4(C)OC(=O)CC32)C1 (stereo not given)	73.2%
NC(=O)c1cccc(-n2ccc3cc(NC(=O)Nc4cc(C(F)(F)F)cc(C(F)(F)F)c4)ccc32)n1	32.4%

SMILES	growth
NC(=O)c1cccc(-c2cc(C(N)=O)ccc2Cl)c1	29.6%
O=C(N/N=C/c1ccncc1)c1ccccc1Nc1cccc(C(F)(F)F)c1	75.8%
COc1ccc(Cn2nc(-c3cc(OC)c(OC)c(OC)c3)c3c2CCc2cnoc2-3)cc1OC	65%
COc1cc(C(=O)/C=C/c2c(C)n([O-])c3ccc(Cl)cc3[n+]2=O)cc(OC)c1OC	46.7%
Cc1cc(NC(=O)c2cnc(N3CCN(CCOCCOCCOCCOCCC(=O)N[C@H](C(=O)N4C[C@H](O)C[C@H]4C(=O)N[C@@H](C)c4ccc(-c5scnc5C)cc4)C(C)(C)C)CC3)cn2)c2ncccc2c1	1.95% (active)
c1ccc(-c2nn(-c3ccccc3)[n+](-c3cccc4ccccc34)n2)cc1	6.61% (active)
COc1ccc(C(=O)c2cc3c(N)c(C(=O)Nc4ccc(Cl)cc4)sc3nc2C)cc1	78.7%
O=C1Nc2cc(-c3ccncc3)ccc2/C1=C/c1ccc[nH]1	88.1%
CCOC(=O)c1c(SC)nn(-c2cc(=O)[nH]c3ccc(Br)cc23)c1N	94.2%
CC(=O)OCCCCCNc1ccccc1	100%
c1cnc2nc3c(cc2c1)oc1ccccc13	104%
Cc1c2c(cc[n+]1Cc1ccccc1)c1ccc(OCC3CCCCC3)cc1n2CC1CCCCC1	-75.8% (active)
O=S(=O)(NCCNc1nccc(-c2c(-c3cccc(F)c3)nc3occn23)n1)c1cccc2ccccc12	30.6%
CCOC(=O)N1CCc2c(sc3nc4nc[nH]n4c(=O)c23)C1	92.7%
O=C1Nc2c(ccc(Cl)c2Cl)/C1=C/c1ccc(F)cc1	79.3%
O=C1/C(=C\c2cn(Cc3ccccc3)c3ccc(Br)cc23)c2ccccc2N1c1c(Cl)cccc1Cl	78%
Cc1ccc(C2CC(c3cccc(Nc4ccncc4)c3)=NN2c2ccc(Cl)cc2)cc1 (stereo not given)	-83.4% (active)
CS(=O)(=O)c1ccc(-c2cc(-c3nnc(SCC(=O)Nc4ccc(C(=O)/C=C/c5ccc(Cl)cc5)cc4)n3-c3ccccc3)c3ccccc3n2)cc1	89.1%
O=C(CNCCO)Nc1ccc2ncnc(Nc3ccc(OCc4cccc(F)c4)c(Cl)c3)c2c1	84.4%
CCCCCCCCCCN=C(N)N=C(N)N	22.1%

Source: PubChem BioAssay (NCI)
